Reference: PubChem BioAssay (NCATS)
Records with an inconclusive call do not appear. Where a call stands in place of a potency, no number is given. The source made the active and inactive calls. The call rests on the fitted dose curve; in most records, active means well fitted cell-killing curve with a large enough effect; inconclusive means small, poorly fitted or top-dose-only effect; inactive means flat fitted curve, though single readings scatter.

Tests used:
[1] = Cell Viability - LYMP2-025 (AID 976); further: potency means the concentration at half of the fitted maximal effect
Procedure, shortened: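 Human lymphoblastoid LYMP2-025 cells, 2500/well, exposed 24 h at 37 C in complete medium in 1536-well qHTS. Viability as cellular ATP by CellTiter-Glo luminescence; AC50 from Hill fits of concentration-response data.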

[2] = Cell Viability - LYMP2-002 (AID 977);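 further: series mostly up to about 92 µM; compound exposure lasted 24 h at 37 °C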
Procedure, shortened: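 Cytotoxicity is scored as concentration-dependent loss of cellular ATP in a human lymphoblastoid line after 24 hr compound treatment at 37 C. AC50 is obtained by modelling concentration-response data with the Hill equation.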

[3] = Cell Viability - LYMP2-006 (AID 978); further: series mostly up to about 92 µM; nearly all actives have a fitted effect of over 60% in size
Procedure, shortened: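 Cells are seeded at 2500 per well and rested 5 hr at 37 C. Compounds are added across a concentration series for 24 hr at 37 C, after which ATP is quantified by luciferase luminescence.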

[4] = Cell Viability - LYMP2-007 (AID 979);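 further: cells exposed to compound for 24 h before reading; nearly all actives have a fitted effect of over 60% in size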
Procedure, shortened: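 Human lymphoblastoid LYMP2-007 cells (2500/well) preincubated 5 h at 37 C, then treated 24 h at 37 C in complete medium. Viability by CellTiter-Glo ATP luminescence after 30 min at room temperature; AC50 from Hill fits.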

[5] = Cell Viability - LYMP2-008 (AID 980); further: nearly all actives have a fitted effect of over 60% in size
Procedure, shortened: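 LYMP2-008 lymphoblastoid cells (2500/well) plated 5 h, then treated 24 h at 37 C in complete medium. Viability read as intracellular ATP by CellTiter-Glo luminescence after 30 min at room temperature; AC50 from Hill fits.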

[6] = Cell Viability - LYMP2-010 (AID 981); further: nearly all actives have a fitted effect of over 55% in size
Procedure, shortened: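 Human lymphoblastoid LYMP2-010 cells (2500/well) treated 24 h at 37 C in complete medium; viability read as intracellular ATP by CellTiter-Glo luminescence. AC50 from Hill fits of concentration-response data; tetraoctylammonium bromide positive control.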

[7] = Cell Viability - LYMP2-012 (AID 982);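 further: cellular ATP by luciferase luminescence where a drop means cytotoxicity; cells exposed to compound for one day before reading; nearly all actives have a fitted effect of over 55% in size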
[8] = Cell Viability - LYMP2-014 (AID 983); further: series mostly up to about 92 µM; nearly all actives have a fitted effect of over 50% in size
Procedure, shortened: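 LYMP2-014 human lymphoblastoid cells, 2500/well, treated 24 h at 37 C in complete medium; viability by CellTiter-Glo ATP luminescence after 30 min at room temperature. AC50 from Hill fits of qHTS concentration-response; tetraoctylammonium bromide positive control.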

[9] = Cell Viability - LYMP2-016 (AID 984); further: nearly all actives have a fitted effect of over 55% in size
Procedure, shortened: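 Cells were seeded at 2500 per well and rested 5 hr before a 24 hr compound exposure at 37 C. Viability was then gauged as cellular ATP by luciferase luminescence, with AC50 values fitted to the Hill equation.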

[10] = Cell Viability - LYMP2-018 (AID 985); further: nearly all actives have a fitted effect of over 50% in size
Procedure, shortened: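 Human lymphoblastoid LYMP2-018 cells, 2500/well, settled 5 hr at 37 C then exposed to compound 24 hr at 37 C; intracellular ATP measured by CellTiter-Glo luminescence. AC50 from Hill-equation concentration-response fits.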

| SMILES | Potency [1] | Potency [2] | Potency [3] | Potency [4] | Potency [5] | Potency [6] | Potency [7] | Potency [8] | Potency [9] | Potency [10] |
| --- | --- | --- | --- | --- | --- | --- | --- | --- | --- | --- |
| CCCCCCC(=O)O | inactive | inactive | inactive | inactive | inactive | inactive | inactive | inactive | inactive |  |
| COc1ccc(N)c(OC)c1 | inactive | inactive | inactive | inactive | inactive | inactive | inactive | inactive | inactive | inactive |
| CC/C(C)=N/O | inactive | inactive | inactive | inactive | inactive | inactive | inactive | inactive | inactive | inactive |
| Cc1ccc2ncccc2c1 | inactive | inactive | inactive | inactive | inactive | inactive | inactive | inactive | inactive |  |
| OC/C(Br)=C(\Br)CO | inactive | inactive | inactive | inactive | inactive | inactive | inactive | inactive | inactive | inactive |
| CC(=O)Nc1cccc(N)c1 | inactive | inactive | inactive | inactive | inactive | inactive | inactive | inactive | inactive |  |
| ClCCl | inactive | inactive | inactive | inactive | inactive | inactive | inactive | inactive | inactive |  |
| NC(=O)c1ccccc1[N+](=O)[O-] | inactive | inactive | inactive | inactive | inactive | inactive | inactive | inactive | inactive |  |
| COC(=O)CS | inactive | inactive | inactive | inactive | inactive | inactive | inactive | inactive | inactive | inactive |
| O=C(O)c1cccc([N+](=O)[O-])c1 | inactive | inactive | inactive | inactive | inactive | inactive | inactive | inactive | inactive |  |
| O=[N+]([O-])c1ccc2nc[nH]c2c1 | inactive | inactive | inactive | inactive | inactive | inactive | inactive | inactive | inactive |  |
| Cc1ccc2c(c1[N+](=O)[O-])C(=O)c1ccccc1C2=O | inactive | inactive | inactive | inactive | inactive | inactive | inactive | inactive | inactive |  |
| Cc1cc(C(=O)O)ccc1[N+](=O)[O-] | inactive | inactive | inactive | inactive | inactive | inactive | inactive | inactive | inactive |  |
| Cc1ccc(C#N)cc1 | inactive | inactive | inactive | inactive | inactive | inactive | inactive | inactive | inactive | inactive |
| Nc1cc(S(=O)(=O)O)ccc1O | inactive | inactive | inactive | inactive | inactive | inactive | inactive | inactive | inactive | inactive |
| CCC(C)O (configuration not stated) | inactive | inactive | inactive | inactive | inactive | inactive | inactive | inactive | inactive |  |
| C=CC(=O)OCCCC | inactive | inactive | inactive | inactive | inactive | inactive | inactive | inactive | inactive |  |
| C[C@@H]1CC2(OC3C[C@@]4(C)C5=CC[C@H]6C(C)(C)C(O[C@@H]7OC[C@@H](O)[C@H](O)[C@H]7O)CC[C@@]67C[C@@]57CC[C@]4(C)C31)OC(O)C1(C)OC21 (some centres not stated) | inactive | inactive | inactive | inactive | inactive | inactive | inactive | inactive | inactive |  |
| CC(N)CN (configuration not stated) | inactive | inactive | inactive | inactive | inactive | inactive | inactive | inactive | inactive |  |
| CCN(CC)c1cccc(O)c1 | inactive | inactive | inactive | inactive | inactive | inactive | inactive | inactive | inactive | inactive |

| SMILES | Potency [1] | Potency [2] | Potency [3] | Potency [4] | Potency [5] | Potency [6] | Potency [7] | Potency [8] | Potency [9] | Potency [10] |
| --- | --- | --- | --- | --- | --- | --- | --- | --- | --- | --- |
| COC(=O)CC#N | inactive | inactive | inactive | inactive | inactive | inactive | inactive | inactive | inactive |  |
| Cc1cc(C2(c3cc(C)c(O)cc3C)OS(=O)(=O)c3ccccc32)c(C)cc1O | inactive | inactive | inactive | inactive | inactive | inactive | inactive | inactive | inactive |  |
| O=C1CCC(=O)O1 | inactive | inactive | inactive | inactive | inactive | inactive | inactive | inactive | inactive |  |
| CC(=O)OCCC(C)C | inactive | inactive | inactive | inactive | inactive | inactive | inactive | inactive | inactive | inactive |
| Nc1cccc(C(F)(F)F)c1 | inactive | inactive | inactive | inactive | inactive | inactive | inactive | inactive | inactive | inactive |
| CCCCC=O | inactive | inactive | inactive | inactive | inactive | inactive | inactive | inactive | inactive |  |
| CC(C)Nc1ccccc1 | inactive | inactive | inactive | inactive | inactive | inactive | inactive | inactive | inactive | inactive |
| CC(O)CC(C)O (configuration not stated) | inactive | inactive | inactive | inactive | inactive | inactive | inactive | inactive | inactive | inactive |
| Cc1cc(C)c(N)cc1C | inactive | inactive | inactive | inactive | inactive | inactive | inactive | inactive | inactive |  |
| CSCCC=O | inactive | inactive | inactive | inactive | inactive | inactive | inactive | inactive | inactive | inactive |
| CC(=O)C1(C)CC2=C(CCCC2(C)C)CC1C (configuration not stated) | inactive | inactive | inactive | inactive | inactive | inactive | inactive | inactive | inactive |  |
| CCCCC(CC)CO (configuration not stated) | inactive | inactive | inactive | inactive | inactive | inactive | inactive | inactive | inactive | inactive |
| CC(O)COC(C)(C)C (configuration not stated) | inactive | inactive | inactive | inactive | inactive | inactive | inactive | inactive | inactive | inactive |
| O=C1OC(=O)c2c(Cl)c(Cl)c(Cl)c(Cl)c21 | inactive | inactive | inactive | inactive | inactive | inactive | inactive | inactive | inactive | inactive |
| COc1cccc2sc(N)nc12 | inactive | inactive | inactive | inactive | inactive | inactive | inactive | inactive | inactive | inactive |
| CC(C)=CCC/C(C)=C/C=O | inactive | inactive | inactive | inactive | inactive | inactive | inactive | inactive | inactive |  |
| CCCCC(CC)COCC1CO1 (configuration not stated) | inactive | inactive | inactive | inactive | inactive | inactive | inactive | inactive | inactive |  |
| OC(CCl)CCl | inactive | inactive | inactive | inactive | inactive | inactive | inactive | inactive | inactive |  |
| CC(C)CO | inactive | inactive | inactive | inactive | inactive | inactive | inactive | inactive | inactive |  |
| OCCO | inactive | inactive | inactive | inactive | inactive | inactive | inactive | inactive | inactive | inactive |

| SMILES | Potency [1] | Potency [2] | Potency [3] | Potency [4] | Potency [5] | Potency [6] | Potency [7] | Potency [8] | Potency [9] | Potency [10] |
| --- | --- | --- | --- | --- | --- | --- | --- | --- | --- | --- |
| Cc1c(N)cccc1N | inactive | inactive | inactive | inactive | inactive | inactive | inactive | inactive | inactive | inactive |
| Cc1ccc(C)c([N+](=O)[O-])c1 | inactive | inactive | inactive | inactive | inactive | inactive | inactive | inactive | inactive | inactive |
| CCOCCOCC | inactive | inactive | inactive | inactive | inactive | inactive | inactive | inactive | inactive | inactive |
| CCOCC(=O)O | inactive | inactive | inactive | inactive | inactive | inactive | inactive | inactive | inactive | inactive |
| O=C(O)CNC(=O)c1ccc(CO)o1 | inactive | inactive | inactive | inactive | inactive | inactive | inactive | inactive | inactive | inactive |
| CCCCCNCCCCC | inactive | inactive | inactive | inactive | inactive | inactive | inactive | inactive | inactive | inactive |
| O=[N+]([O-])c1cc(C(F)(F)F)ccc1Cl | inactive | inactive | inactive | inactive | inactive | inactive | inactive | inactive | inactive | inactive |
| Cc1ccccc1C(=O)O | inactive | inactive | inactive | inactive | inactive | inactive | inactive | inactive | inactive | inactive |
| FB(F)F | inactive | inactive | inactive | inactive | inactive | inactive | inactive | inactive | inactive | inactive |
| CCCCCCO | inactive | inactive | inactive | inactive | inactive | inactive | inactive | inactive | inactive | inactive |
| COC(=O)CCCC(=O)OC | inactive | inactive | inactive | inactive | inactive | inactive | inactive | inactive | inactive | inactive |
| CC(=O)OCc1ccco1 | inactive | inactive | inactive | inactive | inactive | inactive | inactive | inactive | inactive | inactive |
| Cc1ccc(C(=O)O)cc1 | inactive | inactive | inactive | inactive | inactive | inactive | inactive | inactive | inactive | inactive |
| Nc1ccc([N+](=O)[O-])c(N)c1 | inactive | inactive | inactive | inactive | inactive | inactive | inactive | inactive | inactive | inactive |
| c1ccc2c(c1)Oc1ccccc1S2 | 1 nM (active) | inactive | inactive | inactive | inactive | inactive | inactive | inactive | inactive | inactive |
| CCN(C(=O)N(CC)c1ccccc1)c1ccccc1 | inactive | inactive | inactive | inactive | inactive | inactive | inactive | inactive | inactive | inactive |
| CCCCC(C=O)CC (configuration not stated) | inactive | inactive | inactive | inactive | inactive | inactive | inactive | inactive | inactive | inactive |
| ON=C1CCCCC1 | inactive | inactive | inactive | inactive | inactive | inactive | inactive | inactive | inactive | inactive |
| C/C=C(/C)C#N | inactive | inactive | inactive | inactive | inactive | inactive | inactive | inactive | inactive | inactive |
